According to PubChem BioAssay (NCI):
Compounds without any hit were thinned out: in the full panel of roughly 79,000, 15% have a hit. Active and inactive are the calls of the source. Cut-off read from the data, not from the text of the source: active = growth inhibition above about 70%; inactive = the rest.

Experiments:
[1] = NCI Yeast Anticancer Drug Screen. Data for the rad50 strain (AID 155);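 note: 0% = growth of vehicle-only cultures of the same strain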; details: S. cerevisiae rad50 strain growth inhibition; at 50.0 µM; hits give high values
How it was run: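 Inhibition values express reduced yeast growth in compound-treated cultures relative to vehicle-treated controls.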

[2] = NCI Yeast Anticancer Drug Screen. Data for the mec2-1 strain (AID 157); details: S. cerevisiae mec2-1 strain, at 50.0 µM, hits give high values
How it was run: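 Compounds were applied to mec2-1 yeast cells. Their growth was then compared with that of vehicle-treated cultures to give growth inhibition.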

[3] = NCI Yeast Anticancer Drug Screen. Data for the sgs1 mgt1 strain (AID 161);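 note: 0% = growth of cultures given vehicle only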; details: S. cerevisiae sgs1 mgt1 strain, at 50.0 µM, hits give high values
How it was run: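 Percent growth inhibition was derived by comparing compound-exposed mutant yeast with vehicle-exposed cultures. The strain carries alterations in DNA damage repair.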

[4] = NCI Yeast Anticancer Drug Screen. Data for the cln2 rad14 strain (AID 165);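 note: 0% = growth equal to vehicle treated cultures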; details: S. cerevisiae cln2 rad14 strain, at 50.0 µM, hits give high values
How it was run: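 Strain: cln2 rad14 yeast, altered in cell cycle control and DNA damage repair. Read-out: growth inhibition vs vehicle.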

[5] = NCI Yeast Anticancer Drug Screen. Data for the bub3 strain (AID 167); details: S. cerevisiae bub3 mutant strain, at 50.0 µM, hits give high values
How it was run: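 Steps: expose the mutant yeast strain to compound; grow alongside vehicle-treated cultures; measure growth; express inhibition against the vehicle cultures.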

[6] = NCI Yeast Anticancer Drug Screen. Data for the mlh1 rad18 strain (AID 175); details: S. cerevisiae mlh1 rad18 strain growth inhibition; at 50.0 µM; hits give high values
How it was run: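 A repair-deficient yeast strain is exposed to test compound, and growth is scored relative to vehicle-treated controls.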

Measured: growth inhibition

c1ccc2c(c1)Cc1c(-c3ccncc3)n[nH]c1-2
inactive: [1] 48.8% | [2] 33% | [3] 41.6% | [4] 10.3% | [5] 19.3% | [6] 60.1%

Cc1cc(N(CCC#N)CCC#N)ccc1/C=C(\NC(=O)/C=C/c1ccccc1)C(N)=O
inactive: [1] 3.15% | [2] -7.85% | [3] 15.1% | [4] -10.6% | [5] -33.1% | [6] -15.8%

CCCCCCCCCCCCCCCCc1c(C)ncn(C)c1=O
inactive: [1] -13.9% | [2] 2% | [3] 5.4% | [4] -8.15% | [5] -9.2% | [6] -49%

CSC1=N/C(=C\c2ccc(C)cc2)C(=O)N1
inactive: [1] -35.5% | [2] 0.3% | [3] 20.2% | [4] 0.85% | [5] -6.35% | [6] -10.5%

CCOC(=O)c1ccccc1OCc1ccccc1
inactive: [1] 13.3% | [2] 15.2% | [3] 5.75% | [4] -5.9% | [6] 14.9%

O=[N+]([O-])c1ccccc1Sc1ccc2c3c(cccc13)CN(CCCO)C2
inactive: [1] 66.3% | [2] 7.05% | [3] 47.6% | [4] 6.8% | [6] 50.9%

N#Cc1c(-c2ccccc2)c(C#N)c(=O)n(N)c1N
inactive: [1] -6.7% | [2] -0.8% | [3] 7.35% | [4] 2.5% | [6] 16.9%

OCC1=CC(c2ccccc2)(c2ccccc2)c2ccccc21
active: [1] 95.2% | [2] 96.3% | [3] 96.7% | [4] 93.2% | [6] 95.4%

CCCc1ccc(N=Cc2cc(OC)c(OC)c(OC)c2)cc1
inactive: [1] -1.85% | [2] 13.3% | [3] 13.5% | [4] 4.4% | [6] 21.6%

CC1=CC(=O)C(C(C)C)CC1 (centres undefined)
inactive: [1] 1.1% | [2] -1.05% | [3] -11.1% | [4] -43% | [6] -0.35%

CCC(O)CN(C)C (centres undefined)
inactive: [1] 8% | [2] -4.6% | [3] 6.65% | [4] -13.4% | [6] 3.45%

COc1cc(C(OC(C)=O)OC(C)=O)c(Cl)cc1OC(C)=O
inactive: [1] 5.5% | [2] 5.15% | [3] 17.1% | [4] -2.1% | [6] 11.8%

CCCCC(CC)CN(CC)CC (centres undefined)
inactive: [1] -11.1% | [2] -4.25% | [3] -26.5% | [4] -10.4% | [6] 4.85%

CCOC(=O)c1cc(C)nc(Cl)c1[N+](=O)[O-]
inactive: [1] 19.4% | [2] 5.9% | [3] 4.35% | [4] 0.65% | [6] 6.95%

CC(=O)Nc1ccccc1Cc1nc2ccccc2c(=O)[nH]1
inactive: [1] 15.7% | [2] 12.6% | [3] 25.1% | [4] 7.9% | [6] 16.8%

COC(=O)c1ccc(C(=O)OC)c2nc3cc(Cl)ccc3nc12
inactive: [1] -7.05% | [2] -10.2% | [3] -35.5% | [4] -29.2% | [6] -40.1%

Cc1no[n+]([O-])c1C(=O)NN
inactive: [1] 6.35% | [2] 6.6% | [3] -14.3% | [4] -46.8% | [6] -12.4%

ClC(=Nc1ccccc1)c1cc(N2CCOCC2)ccn1
inactive: [1] 24.1% | [2] 11.1% | [3] 13.3% | [4] 8.35% | [6] 14%

Oc1ccc(CN=Cc2ccccc2)cc1
inactive: [1] 0.05% | [2] 3.3% | [3] -7.05% | [4] -14.9% | [6] -10.1%

N#CC(C(=O)C(N)=O)c1nc2ccccc2s1 (centres undefined)
inactive: [1] 20.2% | [2] 9.45% | [3] 19.4% | [4] 5.8% | [6] 2.25%

FC(F)(F)c1nc(=S)c2cn[nH]c2[nH]1
inactive: [1] 4.35% | [2] 31.1% | [3] 8.45% | [4] -12.2% | [6] -5.3%

NNC(=O)C(O)C(O)C(=O)NN (centres undefined)
inactive: [1] 8.5% | [2] -6.8% | [3] -20.2% | [4] 46.6% | [6] -8.1%

N#C/C(=C(/N)N1CCOCC1)N1CCOCC1
inactive: [1] -18.4% | [2] -8.95% | [3] -9.15% | [4] -13.6% | [6] -4.2%

CCCCCCCC/C=C\CCCCCCCC(=O)Cl
inactive: [1] -19% | [2] -33.8% | [3] -14% | [4] -55.9% | [6] -23.1%

NC1=NC(c2ccccc2)C2=C(N1)C(=O)N(c1ccc(Br)cc1)C2 (centres undefined)
inactive: [1] 43.3% | [2] -7.75% | [3] -2.45% | [4] -12.3% | [6] -2.65%

C=C(CN(C)C)C(=O)c1ccc(OC)cc1
inactive: [1] 7.75% | [2] 19% | [3] -3.75% | [4] 17.5% | [6] 27.2%

Cc1cccc(NC(=O)CC(=O)N2N=C(N3c4ccccc4Sc4ccccc43)CC2c2ccccc2)c1 (centres undefined)
inactive: [1] -1.85% | [2] -5.5% | [3] -10.1% | [4] -9.55% | [6] -41.8%

CC1C(=O)C(O)CC2C1(C)CCC1C2(C)CCC2(C)C3CC(C)(C)CCC3(C)CCC12C (centres undefined)
inactive: [1] -7.2% | [2] -2.6% | [3] -6.45% | [4] 1.2% | [6] -4.7%

COc1cc(C2C3=C(COC3=O)OC(C)(C)Oc3cc4c(cc32)OCO4)cc(OC)c1OC (centres undefined)
inactive: [1] 4.95% | [2] -11.8% | [3] 14.8% | [4] 52.9% | [6] 22%

Cc1ccc2nc(Nc3nc(C)cc(C)n3)[nH]c2c1
inactive: [1] -36.9% | [2] -31.6% | [3] -21.9% | [4] -0.3% | [6] -11.9%

C=CC(Br)(CBr)CCC(Cl)C(C)C (centres undefined)
active: [1] 86.2% | [2] 90.7% | [3] 90.8% | [4] 91.7% | [6] 90.5%

CN1C2CC(=O)CC1[C@@H]1OC(c3ccccc3)O[C@H]21 (some centres undefined)
inactive: [1] 6.65% | [2] -3.25% | [3] -15.4% | [4] 27.9% | [6] 19.5%

CN(Cc1ccccc1)C(OCc1ccccc1)c1ccccc1 (centres undefined)
inactive: [1] 3.15% | [2] -13% | [3] 10.1% | [4] -8.3% | [6] 5.4%

N#CC1=C(N)N(c2ccccc2)C(c2ccccc2)C1(C#N)C#N (centres undefined)
inactive: [1] 6.45% | [2] 14.2% | [3] -8.3% | [4] -4.9% | [6] -4.75%

O=C(Nc1nc(C23CC4CC(CC(C4)C2)C3)cs1)c1cc2cc(Br)cc(Br)c2oc1=O
inactive: [1] -8.75% | [2] -13.8% | [3] 23.3% | [4] 19.9% | [6] -8.4%

CC(C)C(=O)C(F)(F)F
inactive: [1] 14.3% | [2] 2.45% | [3] -21.3% | [4] 6.45% | [6] -2.3%

c1scc2c1COCCOCCOCCOCc1cscc1COCCOCCOCCOC2
inactive: [1] -20.2% | [2] -26.1% | [3] -38.4% | [4] 26.6% | [6] -46.5%

CC(=O)CC(=O)C(C)C.[Cu+2]
inactive: [1] -7.6% | [2] -15.9% | [3] -17.1% | [4] -17.9% | [6] -17.4%

CCCCC(Nc1nncs1)Nc1nncs1
inactive: [1] -8.9% | [2] -18% | [3] 9.85% | [4] 3.7% | [6] 2.6%

O=C(O)c1cc(-c2c(Cl)cccc2Cl)nc2cc3ccccc3cc12
inactive: [1] 26% | [2] 15.8% | [3] 28.9% | [4] 21.4% | [6] 26.4%

CC(=O)n1cc2cc([N+](=O)[O-])ccc2n1
inactive: [1] -13.4% | [2] -13.6% | [3] -1.15% | [4] -91.8% | [6] -17.1%

Cc1csc(-c2ccncc2)n1
inactive: [1] 6.05% | [2] 6.9% | [3] -1.55% | [4] -8.3% | [6] -5.35%

Nc1ncnc2c1c1c(=O)[nH]c(=O)[nH]c1n2C1OC(CO)C(O)C1O (centres undefined)
inactive: [1] -1.95% | [2] 1.8% | [3] 7.35% | [4] 2.15% | [6] -44.5%

N#[N+]c1ccc2c(c1)C(=O)c1ccccc1-2
inactive: [1] 3.2% | [2] 0.05% | [3] -0.6% | [4] -46.2% | [6] -6.65%
